# Active and inactive are the calls of the source. Calls come from the whole dose curve; as a rule, active = well fitted curve in the direction sought with a large enough effect; inactive = no such curve, though single readings can be large or run the other way.
# Biological target: ATP-dependent 6-phosphofructokinase (Geobacillus stearothermophilus) (UniProt P00512)
# Assay: Confirmatory Assay to Find Inhibitors of T. brucei phosphofructokinase: Counter Screen against Bacillus PFK
# Settings: B. stearothermophilus PFK, ADP-Glo luminescence, 45 min; series mostly up to 57.5 µM
# Text: Various species of the protozoan family Trypanosomatidae are responsible for a range of serious human diseases in tropical and subtropical areas of the world. […] Many of the disorders caused by trypanosomatids are fatal if left untreated, but most currently used drugs are inefficient and toxic. […] Oxidative metabolism involving the mitochondrial tricarboxylic acid cycle and oxidative phosphorylation are repressed in these parasites, and recent RNA interference (RNAi) experiments have shown that even partial depletion of certain individual glycolytic enzymes can lead to the death of cultured parasites. One such glycolytic enzyme, phosphofructokinase (PFK), catalyzes the formation of fructose-1,6-bisphosphate (F1,6BP) and ADP from fructose-6-phosphate (F6P) and ATP, and in many metabolic circumstances makes an important contribution to the control of flux through the glycolytic pathway. As a specific glycolytic target, PFK is particularly attractive as it catalyzes the first irreversible step in glycolysis, and structural and kinetic studies have shown very substantial and essential differences from corresponding host enzymes, allowing for the discovery of parasite-selective inhibitors. A luminescent biochemical assay was performed that used luciferase-based nucleotide detection (ADP-Glo, Promega) to examine the effect of identified actives against a bacterial isoform of PFK, namely Bacillus stearothermophilus, for target specificity. The assay is identical in concept to the T. brucei PFK qHTS assay, but instead uses the B. stearothermophilus isoform of PFK (Sigma, St. Louis, MO) and ATP/F6P at bacterial isoform-specific Km concentrations. NIH Chemical Genomics Center [NCGC] NIH Molecular Libraries Probe Centers Network [MLPCN] MLPCN Grant: MH092153-01 Assay Submitter (PI): Malcom Walkinshaw, University of Edinburgh
# Substrate buffer was dispensed into white, solid 1536-well plates at 3 uL/well in 0.1M triethanolamine (TEA) buffer, pH 8.0, containing final concentrations of 5 mM MgCl2, 0.01% Tween20, 0.6 mM fructose-6-phosphate (F6P) and 0.1 mM ATP. Then, 23 nl of compounds or DMSO were delivered to each well using a pin tool. One uL of B. stearothermophilus PFK (0.1 M TEA, 0.01% Tween20, 0.1% bovine serum albumin (BSA) and 10 nM PFK, final concentrations) was then dispensed, and plates were incubated at room temperature for 45 min. The luminescent detection reagent, ADP-Glo (Promega), was then added in two steps: the first reagent, ADP-Glo (which converts remaining uncatalyzed ATP), was added at 2.5 uL/well and incubated for ten minutes at room temperature, and the second component, Kinase Detection reagent (which converts ADP to ATP as a substrate for luciferase-based luminescence), was added immediately after at 5uL/well, followed by one final ten minute room temperature incubation. The plates were measured on a ViewLux plate reader for luminescent signal using a clear filter with a one second exposure. The %Activity was determined from the corrected luminescence values. 1x (1.25nM) and 0x PFK enzyme controls (untreated) were included to normalize %Activity of identified inhibitors; 0x enzyme values corresponded to 100%Activity (full inhibition), while 1x PFK enzyme values were used to normalize 0% Activity (no inhibition).
row,SMILES,outcome
1,Cc1cc(NS(=O)(=O)c2ccc(NC(=O)Cc3ccc(Cl)c(C(F)(F)F)c3)cc2)no1,inactive
2,Cc1cc(NS(=O)(=O)c2ccc(NCCc3ccc(Cl)c(Cl)c3)cc2)no1,inactive
3,Cc1cc(NS(=O)(=O)c2ccc(NC(=O)Cc3ccc(Cl)cc3Cl)cc2)no1,inactive
4,Cc1cc(NC(=O)c2ccc(NC(=O)Cc3ccc(Cl)c(Cl)c3)cc2)no1,inactive
5,O=C(Cc1ccc(Cl)c(Cl)c1)Nc1ccc(S(=O)(=O)Nc2ccccc2)cc1,inactive
6,Cc1cc(N[S+](=O)([O-])c2ccc(NC(=O)Cc3ccc(Cl)nc3)cc2)no1,inactive
7,Cc1cc(NS(=O)(=O)c2ccc(NC(=O)Cc3cccc(Cl)c3)cc2)no1,inactive
8,CN(C)c1cccc(NS(=O)(=O)c2ccc(NC(=O)Cc3ccc(Cl)c(Cl)c3)cc2)c1,inactive
9,O=C(Cc1ccc(Cl)c(Cl)c1)Nc1ccc(S(=O)(=O)Nc2cccc(O)c2)cc1,inactive
10,Cc1cc(NS(=O)(=O)c2ccc(NC(=O)Cc3ccc(Cl)c(Cl)c3)cc2)n(C)n1,inactive
11,Cc1cc(NS(=O)(=O)c2ccc(NC(=O)C(C)(C)c3ccc(Cl)c(Cl)c3)cc2)no1,inactive
12,Cc1cc(NS(=O)(=O)c2ccc(NC(=O)CCc3ccc(Cl)c(Cl)c3)cc2)no1,inactive
13,Cc1cc(NS(=O)(=O)C2CCN(C(=O)Cc3ccc(Cl)c(Cl)c3)CC2)no1,inactive
14,Cc1cc(N[S+](=O)([O-])c2ccc3cc(NC(=O)Cc4ccc(Cl)c(Cl)c4)ccc3c2)no1,inactive
15,Cc1cc(NS(=O)(=O)c2ccc(NC(=O)Cc3ccccc3)cc2)no1,inactive
16,Cc1cc(NC(=O)c2csc(NC(=O)Cc3ccc(Cl)c(Cl)c3)n2)no1,inactive
17,COc1ccc(CC(=O)Nc2ccc(S(=O)(=O)Nc3cc(C)on3)cc2)cc1C,inactive
18,Cc1cc(N(C)S(=O)(=O)c2ccc(NC(=O)Cc3ccc(Cl)c(Cl)c3)cc2)no1,inactive
19,COc1ccc(CC(=O)Nc2ccc(S(=O)(=O)Nc3cc(C)on3)cc2)cc1OC,inactive
20,Cc1cc(NS(=O)(=O)c2ccc(N(C)C(=O)Cc3ccc(Cl)c(Cl)c3)cc2)no1,inactive

row,SMILES,outcome
1,Cc1cc(NS(=O)(=O)c2cccc(NC(=O)Cc3ccc(Cl)c(Cl)c3)c2)no1,inactive
2,O=C(Cc1ccc(Cl)c(Cl)c1)Nc1ccc(S(=O)(=O)Nc2ccn[nH]2)cc1,inactive
3,Cc1cc(NS(=O)(=O)CCNC(=O)Cc2ccc(Cl)c(Cl)c2)no1,inactive
4,O=C(Cc1ccc(Cl)c(Cl)c1)Nc1ccc(S(=O)(=O)Nc2ccon2)cc1,inactive
5,O=C(Cc1ccc(Cl)c(Cl)c1)Nc1ccc(S(=O)(=O)O)cc1,inactive
6,Cc1cc(NS(=O)(=O)c2ccc(NS(=O)(=O)Cc3ccc(Cl)c(Cl)c3)cc2)no1,inactive
7,O=C(Cc1ccc(Cl)c(Cl)c1)Nc1ccc(S(=O)(=O)Nc2cncnc2)cc1,inactive
8,Cc1cc(NS(=O)(=O)c2ccc(NC(=O)Cc3ccc(Cl)cc3)cc2)no1,inactive
9,Cc1cc(NS(=O)(=O)c2ccc(NC(=O)Cc3ccc(C)c(C)c3)cc2)no1,inactive
10,Cc1cc(NS(=O)(=O)c2ccc(NC(=O)Cc3ccc(Cl)c(Cl)c3)cc2)no1,inactive
11,Cc1cc(NS(=O)(=O)c2ccc(NC(=O)c3ccc(Cl)c(Cl)c3)cc2)no1,inactive
12,Cc1cc(NS(=O)(=O)c2ccc(NC(=O)Cc3ccc(Cl)c(F)c3)cc2)no1,inactive
13,O=C(Cc1ccc(Cl)c(Cl)c1)Nc1ccc(S(=O)(=O)Nc2ccc(C(=O)O)cc2)cc1,inactive
14,Cc1cc(NS(=O)(=O)c2ccc(NC(=O)Cc3ccc(C)c(F)c3)cc2)no1,inactive
15,Cc1cc(NS(=O)(=O)c2ccc(C(=O)NCc3ccc(Cl)c(Cl)c3)cc2)no1,inactive
16,Cc1cc(NS(=O)(=O)c2ccc(NC(=O)Cc3ccc4ccccc4c3)cc2)no1,inactive
17,O=C(Cc1ccc(Cl)c(Cl)c1)Nc1ccc(S(=O)(=O)Nc2cccc(C(=O)O)c2)cc1,inactive
18,Cc1cc(NS(=O)(=O)c2ccc(NC(=O)Cc3ccc(Cl)c(Cl)c3)cc2)on1,inactive
19,Cc1cc(NS(=O)(=O)Cc2ccc(NC(=O)Cc3ccc(Cl)c(Cl)c3)cc2)no1,inactive
20,CCOC(=O)c1cccc(NS(=O)(=O)c2ccc(NC(=O)Cc3ccc(Cl)c(Cl)c3)cc2)c1,inactive

# — PubChem BioAssay AID588332 (National Center for Advancing Translational Sciences (NCATS), 2011)
